Laboratory results: PubChem BioAssay AID1159580 (chemical genetic matrix, 2015)
Where “and” joins values, the source holds several entries; their conditions need not be identical. Equal entries are not always repeated. The campaign covered roughly 5,500 compounds. About 2,000 (36%) were called active. Roughly 18% stayed inconclusive and do not appear here. Rule as the data show it: active = normalized growth mostly below about 0.91 (no sharp cut-off); inconclusive = no clear call, values can overlap the other calls; inactive = mostly above about 0.92. The list shows a part of the results.

Assay: chemical genetic growth profiling, strain panel (AID 1159580);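 also: tested at 20 µM; growth read once vehicle control cultures reached saturation at 30 °C; 1 = growth at the plate median or of vehicle wells; lower values mean less growth of the strain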
Details: growth OD
[1] = S. cerevisiae deletion strains, locus YAL013W, strain DEP1, hits give low values
[2] = S. cerevisiae deletion strains, locus YBR229C, strain ROT2, hits give low values
[3] = S. cerevisiae deletion strains, locus YCL061C, strain MRC1, hits give low values
[4] = S. cerevisiae deletion strains, locus YDL101C, strain DUN1, hits give low values
[5] = S. cerevisiae deletion strains, locus YDR150W, strain NUM1, hits give low values
[6] = S. cerevisiae deletion strains, locus YEL061C, strain CIN8, hits give low values
[7] = S. cerevisiae deletion strains, locus YGR078C, strain PAC10, hits give low values
[8] = S. cerevisiae deletion strains, locus YHR030C, strain SLT2, hits give low values
[9] = S. cerevisiae deletion strains, locus YHR087W, strain rtc3, hits give low values
[10] = S. cerevisiae deletion strains, locus YJR043C, strain POL32, hits give low values
[11] = S. cerevisiae deletion strains, locus YJR075W, strain HOC1, hits give low values
[12] = S. cerevisiae deletion strains, locus YLR058C, strain SHM2 (second series), hits give low values
[13] = S. cerevisiae deletion strains, locus YLR085C, strain ARP6, hits give low values
[14] = S. cerevisiae deletion strains, locus YLR262C, strain YPT6, hits give low values
[15] = S. cerevisiae deletion strains, locus YML094W, strain GIM5, hits give low values
[16] = S. cerevisiae deletion strains, locus YMR219W, strain ESC1, hits give low values
[17] = S. cerevisiae deletion strains, locus YMR263W, strain SAP30, hits give low values
[18] = S. cerevisiae deletion strains, locus YNL153C, strain GIM3, hits give low values
[19] = S. cerevisiae deletion strains, locus YNL298W, strain CLA4 (second series), hits give low values
[20] = S. cerevisiae deletion strains, locus YNL322C, strain KRE1, hits give low values
[21] = S. cerevisiae deletion strains, locus YNR030W, strain Alg12, hits give low values
[22] = S. cerevisiae deletion strains, locus YOL006C, strain TOP1, hits give low values
[23] = S. cerevisiae deletion strains, locus YPL055C, strain LGE1, hits give low values
[24] = S. cerevisiae deletion strains, locus YPL241C, strain CIN2, hits give low values
[25] = S. cerevisiae deletion strains, locus YPR135W, strain CTF4, hits give low values
[26] = S. cerevisiae strains, strain wild type, hits give low values
[27] = S. cerevisiae deletion strains, locus YDL134C, strain PPH21, hits give low values
[28] = S. cerevisiae deletion strains, locus YKL190W, strain CNB1, hits give low values
[29] = S. cerevisiae deletion strains, locus YLR039C, strain RIC1, hits give low values
[30] = S. cerevisiae deletion strains, locus YNL128W, strain TEP1, hits give low values
[31] = S. cerevisiae deletion strains, locus YGR229C, strain SMI1, hits give low values

Measured: normalized growth

CCOC(=O)C(=CNNC(=O)c1ccccc1-n1cccc1)C(=O)OCC
inactive: [1] 0.993 | [2] 1.01 | [3] 1.01 | [4] 1.03 | [5] 1.01 | [6] 0.955 | [7] 1.01 | [8] 1.01 | [9] 0.974 | [10] 1.01 | [11] 1.01 | [12] 0.994 | [13] 0.996 | [14] 0.912 | [15] 0.997 | [16] 1.01 | [17] 1 | [18] 0.999 | [19] 1.01 | [20] 0.981 | [21] 1.02 | [22] 0.986 | [23] 0.975 | [24] 1.04 | [25] 1.04 | [26] 0.935

CCOC(=O)C(=CNc1cccc(C#N)c1)C(=O)OCC
inactive: [1] 1.01 | [2] 0.987 | [3] 1 | [4] 1 | [27] 0.994 | [5] 0.992 | [6] 0.957 | [7] 1.01 | [8] 0.942 | [9] 0.973 | [10] 1.02 | [11] 0.981 | [28] 0.98 | [29] 0.988 | [12] 0.995 | [13] 0.977 | [14] 0.962 | [15] 0.963 | [16] 0.997 | [17] 1.01 | [30] 1.01 | [18] 1.01 | [19] 0.999 | [20] 0.997 | [21] 1.03 | [22] 0.91 | [23] 0.934 | [24] 1.01 | [25] 1.03 | [26] 0.994

CCOC(=O)C(=CNc1ccccc1N1CCOCC1)C(=O)OCC
active: [13] 0.722 | [25] 0.52
inactive: [1] 0.96 | [2] 0.989 | [3] 0.978 | [4] 0.958 | [5] 0.939 | [6] 1 | [7] 0.963 | [31] 0.978 | [8] 0.759 | [9] 0.999 | S. cerevisiae deletion strains, locus YJL187C, strain SWE1, hits give low values 0.979 | [10] 0.967 | [11] 0.991 | [28] 0.955 | [29] 0.9 | [12] 0.971 | [14] 0.915 | [15] 0.958 | [16] 0.981 | [17] 0.968 | [18] 0.986 | [19] 0.916 | [20] 0.975 | [21] 0.937 | [22] 0.825 | [23] 0.987 | [24] 0.938

CC(C(=O)O)c1cccc(Oc2ccccc2)c1 (configuration not stated)
inactive: [1] 0.963 | S. cerevisiae deletion strains, locus YBR021W, strain FUR4, hits give low values 0.983 | [2] 0.94 | S. cerevisiae deletion strains, locus YCL029C, strain bik1, hits give low values 0.98 | S. cerevisiae deletion strains, locus YDL035C, strain GPR1, hits give low values 0.983 | S. cerevisiae deletion strains, locus YDL074C, strain BRE1, hits give low values 0.997 | [4] 0.96 | [27] 0.976 | S. cerevisiae deletion strains, locus YDL185W, strain tfp1, hits give low values 0.948 | S. cerevisiae deletion strains, locus YDL192W, strain arf1, hits give low values 0.973 | S. cerevisiae deletion strains, locus YDR101C, strain arx1, hits give low values 0.984 | [5] 0.947 | S. cerevisiae deletion strains, locus YDR162C, strain NBP2, hits give low values 0.969 | S. cerevisiae deletion strains, locus YDR318W, strain mcm21, hits give low values 0.988 | S. cerevisiae deletion strains, locus YDR388W, hits give low values 0.978 | S. cerevisiae deletion strains, locus YDR502C, strain sam2, hits give low values 0.981 | [6] 0.973 | S. cerevisiae deletion strains, locus YER110C, hits give low values 0.967 | S. cerevisiae deletion strains, locus YER155C, strain BEM2, hits give low values 0.958 | S. cerevisiae deletion strains, locus YER167W, strain BCK2, hits give low values 0.988 | S. cerevisiae deletion strains, locus YGL078C, strain dbp3, hits give low values 0.959 | S. cerevisiae deletion strains, locus YGL086W, strain mad1, hits give low values 0.98 | S. cerevisiae deletion strains, locus YGL248W, strain PDE1, hits give low values 0.974 | [7] 0.999 | S. cerevisiae deletion strains, locus YGR135W, strain pre9, hits give low values 0.985 | [31] 0.974 | S. cerevisiae deletion strains, locus YGR252W, strain gcn5, hits give low values 0.957 | [8] 0.978 and 0.9 | S. cerevisiae deletion strains, locus YHR079C, strain IRE1 (second series), hits give low values 0.972 | S. cerevisiae deletion strains, locus YHR079C, strain IRE1, hits give low values 0.892 | S. cerevisiae deletion strains, locus YHR094C, strain hxt1, hits give low values 0.965 | S. cerevisiae deletion strains, locus YHR129C, strain ARP1, hits give low values 0.983 | S. cerevisiae deletion strains, locus YHR200W, strain rpn10, hits give low values 0.98 | S. cerevisiae deletion strains, locus YIL066C, strain RNR3, hits give low values 0.964 | S. cerevisiae deletion strains, locus YIL073C, strain SPO22, hits give low values 0.965 | S. cerevisiae deletion strains, locus YIL125W, strain kgd1, hits give low values 0.944 | S. cerevisiae deletion strains, locus YIR030C, strain dcg1, hits give low values 0.962 | S. cerevisiae deletion strains, locus YJL095W, strain BCK1, hits give low values 1.05 and 0.905 | S. cerevisiae deletion strains, locus YJL134W, strain LCB3, hits give low values 0.962 | S. cerevisiae deletion strains, locus YJL168C, strain set2, hits give low values 0.967 | S. cerevisiae deletion strains, locus YJL187C, strain SWE1 (second series), hits give low values 0.983 | [10] 1 | S. cerevisiae deletion strains, locus YJR066W, strain TOR1, hits give low values 0.856 | [11] 0.998 | S. cerevisiae deletion strains, locus YKL009W, strain mrt4, hits give low values 0.879 | [28] 0.979 | S. cerevisiae deletion strains, locus YKR001C, strain vps1, hits give low values 0.947 | [29] 0.842 | S. cerevisiae deletion strains, locus YLR058C, strain SHM2, hits give low values 0.957 | S. cerevisiae deletion strains, locus YLR102C, strain apc9, hits give low values 0.97 | [14] 0.859 | S. cerevisiae deletion strains, locus YLR268W, strain sec22, hits give low values 1.04 | S. cerevisiae deletion strains, locus YLR330W, strain CHS5, hits give low values 0.956 | S. cerevisiae deletion strains, locus YLR342W, strain FKS1 (second series), hits give low values 0.999 | S. cerevisiae deletion strains, locus YLR371W, strain rom2, hits give low values 0.962 | S. cerevisiae deletion strains, locus YLR418C, strain cdc73, hits give low values 0.99 | S. cerevisiae deletion strains, locus YML016C, strain PPZ1, hits give low values 0.97 | S. cerevisiae deletion strains, locus YML032C, strain rad52, hits give low values 0.987 | S. cerevisiae deletion strains, locus YML124C, strain tub3, hits give low values 0.968 | S. cerevisiae deletion strains, locus YMR078C, strain ctf18, hits give low values 0.953 | S. cerevisiae deletion strains, locus YMR223W, strain ubp8, hits give low values 0.968 | [17] 0.982 | S. cerevisiae deletion strains, locus YMR307W, strain GAS1, hits give low values 0.953 | S. cerevisiae deletion strains, locus YNL067W, strain RPL9B, hits give low values 1 | [30] 0.966 | [18] 0.997 | S. cerevisiae deletion strains, locus YNL183C, strain NPR1, hits give low values 0.864 | S. cerevisiae deletion strains, locus YNL233W, strain BNI4, hits give low values 1 | S. cerevisiae deletion strains, locus YNL250W, strain rad50, hits give low values 0.941 | S. cerevisiae deletion strains, locus YNL271C, strain bni1, hits give low values 0.951 | S. cerevisiae deletion strains, locus YNL298W, strain CLA4, hits give low values 0.929 | S. cerevisiae deletion strains, locus YNL307C, strain MCK1, hits give low values 0.979 | [20] 0.969 | S. cerevisiae deletion strains, locus YNR052C, strain pop2, hits give low values 0.98 | [22] 1 | S. cerevisiae deletion strains, locus YOL012C, strain htz1 1.04 | S. cerevisiae deletion strains, locus YOL147C, strain pex11, hits give low values 0.975 | S. cerevisiae deletion strains, locus YOR061W, strain CKA2, hits give low values 0.964 | S. cerevisiae deletion strains, locus YOR069W, strain VPS5, hits give low values 0.966 | S. cerevisiae deletion strains, locus YOR136W, strain idh2, hits give low values 0.977 | S. cerevisiae deletion strains, locus YOR144C, strain elg1, hits give low values 0.972 | S. cerevisiae deletion strains, locus YOR184W, strain ser1, hits give low values 0.98 | S. cerevisiae deletion strains, locus YOR231W, strain MKK1, hits give low values 0.894 | S. cerevisiae deletion strains, locus YOR316C, strain cot1, hits give low values 0.962 | [23] 0.964 | [24] 0.976 | S. cerevisiae deletion strains, locus YPL256C, strain CLN2, hits give low values 0.851 | S. cerevisiae deletion strains, locus YPR119W, strain clb2, hits give low values 0.958 | S. cerevisiae deletion strains, locus YPR141C, strain kar3, hits give low values 0.921 | S. cerevisiae deletion strains, locus YPR163C, strain tif3, hits give low values 0.986 | S. cerevisiae deletion strains, locus YPR167C, strain met16, hits give low values 0.975 | S. cerevisiae deletion strains, strain wtn01, hits give low values 0.983 | [26] 0.973
active: S. cerevisiae deletion strains, locus YKL068W, hits give low values 0.937 | S. cerevisiae deletion strains, locus YKL085W, strain MDH1 (second series), hits give low values 0.919 | S. cerevisiae deletion strains, locus YKL085W, strain MDH1, hits give low values 0.919 | S. cerevisiae deletion strains, locus YLR113W, strain HOG1, hits give low values 0.828
